The source of these data is PubChem BioAssay (NCATS).

“And” between values parts separate entries of the source, which are not always exact repeats. Equal values may be shown once. Inconclusive results are not listed. The source made the active and inactive calls. Unless noted, calls follow the shape of the dose curve; as a rule, active = well fitted curve in the direction sought with a large enough effect; inconclusive = small, poorly fitted or top-dose-only effect, or another doubt; inactive = no such curve, though single readings can be large; an effect the other way counts as inactive or inconclusive.

A short description of experiment [1]: Validation of Assay for Modulators of Lamin A Splicing (AID 1459; active = well fitted curve in the direction sought with a large enough effect in the signal ratio; the % refers to the signal ratio;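 also: cells exposed to compound for two days before reading; 0% is about no effect; ratio rise marks activators and ratio drop marks inhibitors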). A digest of the protocol: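 HeLa S3 lamin A-EGFP/DsRed2 stable clone, 600 cells/well, Opti-MEM 2% FBS; compounds by pin tool; 48 hrs, 37 °C/5% CO2; Acumen 488 nm scan, objects 10-100 um; GFP/RFP intensity ratio.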
The target of experiment [2] is DNA repair nuclease/redox regulator APEX1 (Homo sapiens) (UniProt P27695). Description: qHTS Validation Assay for Inhibitors of the Human Apurinic/apyrimidinic Endonuclease 1 (APE1) (AID 1705;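 also: TAMRA fluorescence gain over two minutes as APE1 cuts a quenched THF abasic duplex; % is scaled to controls: 0 for no effect and ±100 for the full control effect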). A digest of the protocol:
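qHTS, 1536-well. APE1 + cpd 15 min RT → 50 nM TAMRA/BHQ-2 THF-abasic dsDNA substrate → kinetic fluorescence, 3 reads/60 s; delta(read3−read1) = reaction progress. No-enzyme buffer = negative control.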
In general terms: In qHTS, concentration-response curves come from the screen itself.

The target in experiment [3] is Endonuclease 4 (Escherichia coli (strain K12)) (UniProt P0A6C1). Description: Counterscreen for APE1 Inhibitors: qHTS Validation Assay for Inhibitors of Endonuclease IV (AID 1708). Also: % is scaled to controls: 0 for no effect and ±100 for the full control effect. An outline of the steps:
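Concentration-response counterscreen run identically to the APE1 assay: 15 min room-temperature preincubation of 2 nM enzyme with compound, reaction started with 50 nM quenched abasic DNA, progress taken from kinetic fluorescence.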

Experiment [4] can be described thus: qHTS for differential inhibitors of proliferation of Plasmodium falciparum line 7G8 (AID 1815).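 Also: parasite growth measured after three days of incubation.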 Also: potency is read from the fitted curve at half-maximal effect.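 As to activity change, negative = inhibition: plate controls were vehicle wells for no effect and reference inhibitor wells for full effect.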
Experiment [5] can be described thus: qHTS for differential inhibitors of proliferation of Plasmodium falciparum line GB4 (AID 1816).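 Also: parasite growth measured after 72 h incubation.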 Also: potency is read from the fitted curve at half-maximal effect.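 As to activity change, negative = inhibition: 0% = vehicle DMSO and -100% = reference inhibitor.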 Particulars: Potency: Plasmodium falciparum GB4 proliferation inhibition.
Experiment [6] can be described thus: qHTS for differential inhibitors of proliferation of Plasmodium falciparum line D10 (AID 1877).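 Also: parasites grown with compound for 72 h before DNA staining.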 Also: potency is read from the fitted curve at half-maximal effect.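 As to activity change, negative = inhibition: plate controls were vehicle wells for no effect and reference inhibitor wells for full effect.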
Experiment [7] in a line: qHTS for differential inhibitors of proliferation of Plasmodium falciparum line W2 (AID 1883).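 Also: parasites grown with compound for 72 h before lysis and staining.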 Also: potency is read from the fitted curve at half-maximal effect.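 As to activity change, negative = inhibition: 0% = vehicle wells and -100% = control inhibitor wells.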 Particulars: Potency: Plasmodium falciparum W2 proliferation inhibition.
Experiment [8] is described as follows: qHTS for differential inhibitors of proliferation of Plasmodium falciparum line HB3 (AID 1886).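 Also: parasites grown with compound for 72 h before SYBR Green readout.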 Also: potency is read from the fitted curve at half-maximal effect.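 As to activity change, negative = inhibition: plate controls were vehicle for no effect and reference inhibitor for full effect.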 The conditions noted are these: Potency: Plasmodium falciparum HB3 proliferation inhibition.
The target of experiment [9] is ATP-dependent DNA helicase Q1 (Homo sapiens) (UniProt P46063). In words: qHTS Validation Assay for Inhibitors of RecQ-Like Dna Helicase 1 (RECQ1) (AID 2353).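 Also: plate controls were DMSO vehicle for no effect and enzyme-free control for full effect.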 A digest of the protocol:
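50 nM RECQ1T1 preincubated 15 min with compound in Tris pH 8.0 buffer with MgCl2, DTT, Tween-20 and 2.5 ug/ml poly(dI-dC); started with 200 nM TAMRA/BHQ-2 forked duplex and 2 mM ATP. Unwinding read as fluorescence (525/598 nm), two reads 2 h apart.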

For experiment [10], the target named is alpha-glucosidase (Oryza sativa, rice) (UniProt Q653V4). Description: Counterscreen for Glucocerebrosidase Inhibitors: qHTS Assay for Rice alpha-Glucosidase at pH 5.0 (AID 997).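 Also: 0% = full activity with enzyme and -100% = basal without enzyme.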 An outline of the steps:
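Rice alpha-glucosidase (4 nM final) with 400 uM 4-methylumbelliferyl-alpha-D-glucopyranoside in citrate buffer pH 5.0, 20 min at room temperature, stopped at pH 10; fluorescence 365/440 nm, compounds 0.7 nM–77 uM, AC50 from Hill fits.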
(The purpose of a counterscreen is to sort out artefacts and off-target activity.)

Experiment [11] can be described thus: Counterscreen for APE1 Inhibitors: Fluorescent Dye Displacement Validation Assay (AID 1707).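 Also: plate controls were ThO with dsDNA and no compound for no effect and ThO without dsDNA for full effect.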 An outline of the steps:
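Assay buffer: Tris-HCl pH7.5 with 50mM NaCl, 2 mM MgCl2, 0.01% Tween-20. Dye 250 nM, duplex 50 nM final. Readout: decrease in ThO endpoint fluorescence, 480 nm excitation, 540 nm emission.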

Experiment [12] can be described thus: qHTS for differential inhibitors of proliferation of Plasmodium falciparum line 3D7 (AID 1876). Also: potency is read from the fitted curve at half-maximal effect.
A short description of experiment [13]: qHTS for differential inhibitors of proliferation of Plasmodium falciparum line Dd2 (AID 1882). Also: nearly all actives have a fitted effect of over 65% in size. Also: potency is read from the fitted curve at half-maximal effect.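 As to activity change, negative = inhibition: plate controls were DMSO vehicle for no effect and 0.29 µM artemisinin for full effect.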 The conditions noted are these: Potency: Plasmodium falciparum Dd2 proliferation inhibition. A digest of the protocol: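 Dd2-infected erythrocytes (0.3% parasitemia, 2.5% hematocrit final) incubated with compound 72 h at 37 C, 5% CO2; lysed with saponin/Triton buffer containing SYBR Green I, incubated overnight in the dark, then read by fluorescence (485/535 nm). Normalized to 0.29 uM artemisinin and DMSO.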

Experiment [14] addresses Ferritin light chain (Equus caballus) (UniProt P02791). Description: qHTS Validation Assay for Identification of Novel General Anesthetics (AID 2323). Also: % is scaled to controls: 0 for no effect and ±100 for the full control effect. An outline of the steps: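 Fluorescence at 535 nm (excitation 380 nm) reported loss of 1-AMA binding to horse-spleen apoferritin (10 uM) in PBS with 50% saturated 1-aminoanthracene, after 10 min room-temperature incubation with compound; values from Hill fits of normalized response.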

For experiment [15], the target named is RecQ-like DNA helicase BLM (Homo sapiens) (UniProt P54132). Description: qHTS Validation Assay for Inhibitors of Bloom's syndrome helicase (BLM) (AID 2364).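 Also: plate controls were DMSO vehicle for no effect and enzyme-free control for full effect.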 An outline of the steps: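 BLM 50 nM in 25 mM Tris-HCl pH 8.0, 5 mM NaCl, 2 mM MgCl2, 1 mM DTT, 0.01% Tween-20, 2.5 ug/ml poly(dI-dC); 15 min cpd preinc, RT. Start: 200 nM forked DNA + 2 mM ATP (final). TAMRA read, 2 reads 2 h apart.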

Experiment [16] can be described thus: qHTS Assay for Lipid Storage Modulators (AID 1519; calls by dose curve; as to activity change, negative = inhibition: % is scaled to controls: 0 for no effect and ±100 for the full control effect). The conditions noted are these: Drosophila S3 cells, BODIPY lipid droplet/cell ratio, laser cytometry, cells loaded with oleic acid. An outline of the steps:
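Cells seeded at 5,000 per well were treated with compounds over a concentration series and loaded with oleic acid (400 uM, as added). Lipid droplet fluorescence (488 nm excitation, 500-530 nm channel) was read by laser-scanning cytometry and normalized to 20 uM Triacsin C.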

A short description of experiment [17]: Cell Viability - LYMP1-002 - Assay at 40 hr (AID 994). Also: potency is read from the fitted curve at half-maximal effect; nearly all actives have a fitted effect of over 60% in size. A digest of the protocol: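 LYMP1-002 human lymphoblastoid cells (2500/well, complete medium) were treated with compounds for 40 hr at 37 C. Intracellular ATP was measured by CellTiter-Glo luminescence, and AC50 values came from Hill-equation fits of concentration-response data; tetraoctylammonium bromide was the positive control.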

The mark [18] stands for this setting: measured here: cell count channel max response.
The mark [19] stands for this setting: measured here: lipid channel max response.

Sequence of Ferritin light chain (Equus caballus) (P02791 2-175 limits assumed): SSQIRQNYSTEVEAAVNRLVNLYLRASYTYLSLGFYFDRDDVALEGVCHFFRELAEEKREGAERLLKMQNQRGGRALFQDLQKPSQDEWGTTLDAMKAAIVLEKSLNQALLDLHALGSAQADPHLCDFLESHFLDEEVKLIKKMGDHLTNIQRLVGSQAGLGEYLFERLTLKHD
Sequence of DNA repair nuclease/redox regulator APEX1 (Homo sapiens) (P27695 whole entry, looked up): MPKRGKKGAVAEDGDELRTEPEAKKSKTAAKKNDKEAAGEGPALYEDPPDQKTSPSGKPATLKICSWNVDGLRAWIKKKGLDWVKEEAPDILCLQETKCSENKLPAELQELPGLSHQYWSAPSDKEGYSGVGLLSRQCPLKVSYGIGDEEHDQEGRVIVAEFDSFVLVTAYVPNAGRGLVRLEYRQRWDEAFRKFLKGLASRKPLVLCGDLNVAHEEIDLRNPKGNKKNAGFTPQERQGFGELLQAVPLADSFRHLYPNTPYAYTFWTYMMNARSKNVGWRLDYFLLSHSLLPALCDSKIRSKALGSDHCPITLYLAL
Sequence of ATP-dependent DNA helicase Q1 (Homo sapiens) (P46063 whole entry, looked up): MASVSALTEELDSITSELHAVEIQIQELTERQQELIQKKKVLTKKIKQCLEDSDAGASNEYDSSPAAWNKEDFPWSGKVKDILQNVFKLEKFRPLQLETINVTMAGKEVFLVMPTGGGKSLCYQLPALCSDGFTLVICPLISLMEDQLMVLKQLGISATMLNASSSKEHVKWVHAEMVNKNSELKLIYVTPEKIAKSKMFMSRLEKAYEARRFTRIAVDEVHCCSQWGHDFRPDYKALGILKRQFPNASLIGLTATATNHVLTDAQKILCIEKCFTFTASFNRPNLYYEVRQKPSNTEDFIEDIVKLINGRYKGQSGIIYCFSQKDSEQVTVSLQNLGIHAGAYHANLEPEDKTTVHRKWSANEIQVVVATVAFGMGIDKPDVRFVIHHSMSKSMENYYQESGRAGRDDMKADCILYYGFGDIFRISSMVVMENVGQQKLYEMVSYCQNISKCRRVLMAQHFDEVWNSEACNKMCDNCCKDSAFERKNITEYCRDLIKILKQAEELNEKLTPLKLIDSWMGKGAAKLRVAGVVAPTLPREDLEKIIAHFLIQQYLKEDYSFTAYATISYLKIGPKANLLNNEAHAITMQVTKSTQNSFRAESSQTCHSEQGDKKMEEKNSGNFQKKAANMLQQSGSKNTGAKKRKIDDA
Sequence of RecQ-like DNA helicase BLM (Homo sapiens) (P54132 whole entry, looked up): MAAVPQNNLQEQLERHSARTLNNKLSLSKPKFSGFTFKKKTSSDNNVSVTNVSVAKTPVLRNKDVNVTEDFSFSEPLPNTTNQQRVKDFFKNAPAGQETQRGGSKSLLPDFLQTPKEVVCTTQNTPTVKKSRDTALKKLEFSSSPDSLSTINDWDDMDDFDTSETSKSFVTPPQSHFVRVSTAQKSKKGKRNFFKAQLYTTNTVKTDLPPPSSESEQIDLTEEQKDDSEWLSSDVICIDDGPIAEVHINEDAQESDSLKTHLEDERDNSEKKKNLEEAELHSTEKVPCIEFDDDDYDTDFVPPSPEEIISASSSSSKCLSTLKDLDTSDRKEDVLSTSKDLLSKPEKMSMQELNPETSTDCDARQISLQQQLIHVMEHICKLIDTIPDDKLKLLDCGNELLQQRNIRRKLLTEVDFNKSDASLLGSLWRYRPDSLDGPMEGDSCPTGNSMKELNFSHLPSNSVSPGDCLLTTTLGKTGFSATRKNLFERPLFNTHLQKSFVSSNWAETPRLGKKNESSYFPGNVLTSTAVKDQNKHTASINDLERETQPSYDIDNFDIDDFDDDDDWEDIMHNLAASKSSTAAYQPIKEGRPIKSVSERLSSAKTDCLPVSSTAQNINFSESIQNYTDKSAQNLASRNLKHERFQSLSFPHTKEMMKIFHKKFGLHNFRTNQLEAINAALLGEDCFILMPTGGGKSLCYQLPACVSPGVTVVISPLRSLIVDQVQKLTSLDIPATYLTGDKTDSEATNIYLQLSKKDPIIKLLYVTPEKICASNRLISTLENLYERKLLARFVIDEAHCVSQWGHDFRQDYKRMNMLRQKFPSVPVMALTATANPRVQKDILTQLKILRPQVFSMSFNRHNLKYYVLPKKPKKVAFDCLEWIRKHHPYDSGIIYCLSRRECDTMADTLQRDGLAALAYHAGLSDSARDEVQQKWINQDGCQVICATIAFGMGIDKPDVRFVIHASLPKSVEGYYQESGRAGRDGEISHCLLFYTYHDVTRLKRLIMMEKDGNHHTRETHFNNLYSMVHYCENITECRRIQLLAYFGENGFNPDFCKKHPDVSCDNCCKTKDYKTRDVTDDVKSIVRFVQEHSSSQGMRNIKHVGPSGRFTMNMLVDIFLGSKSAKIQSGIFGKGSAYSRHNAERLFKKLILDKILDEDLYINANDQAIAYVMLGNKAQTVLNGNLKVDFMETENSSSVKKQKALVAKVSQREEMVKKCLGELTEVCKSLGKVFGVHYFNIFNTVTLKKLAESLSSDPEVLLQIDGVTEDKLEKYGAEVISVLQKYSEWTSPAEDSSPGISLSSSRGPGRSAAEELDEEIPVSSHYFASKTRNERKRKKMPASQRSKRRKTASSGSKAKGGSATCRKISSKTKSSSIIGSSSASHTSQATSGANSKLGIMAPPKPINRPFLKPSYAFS

For `N#C/C(=C\c1ccc(O)c(O)c1)C(=O)NCCCc1ccccc1`, the molecule was called inactive in experiment [1]. Moreover, the Potency result in [2], in experiment [3] and in experiment [9] was “inactive” each time. The Potency is 8.91 µM (active) in [4]; 14.1 µM (active) in experiment [5]; 11.2 µM (active) in [6]; 7.08 µM (active) in [7]; 12.6 µM (active) in [8].

Consider `CCCCN1CCC(n2c(=O)[nH]c3ccccc32)CC1`, for which the molecule was classed as inactive in experiment [10] and in experiment [1]. The Potency entry in experiment [2], in experiment [11], in experiment [4], in experiment [5], in experiment [12] and in experiment [6] was “inactive” throughout. Besides, the Potency entry in [13], in [8], in [14], in experiment [9] and in [15] was “inactive” each time. The Potency in experiment [7] is 8.91 µM (active).

`O=C(O)[C@@H]1C[C@H](C(=O)O)N1`: the result in [1] was inactive. Besides, the Potency result in experiment [11], in [3], in experiment [4], in experiment [5], in experiment [12] and in [6] was “inactive” each time. The Potency entry in [13], in experiment [7], in experiment [8], in experiment [14] and in experiment [9] was “inactive” throughout.

With `Nc1nc(Cl)nc2c1ncn2[C@@H]1O[C@H](CO)[C@@H](O)[C@H]1O`, the activity change, negative = inhibition in [16] (at 57.5 µM (top of the series)) was 5.13% (inactive). For the same molecule, the values for the max response in experiment [16] (setting [18]) and in experiment [16] (setting [19]) were 7.07% and 14%, respectively.

As for `O=C(O)Cc1ccc(-c2ccccc2)cc1`, the activity change, negative = inhibition in experiment [16] (at 25.7 µM (top of the series)) is 1.48% (inactive). The max response was -7.71% in experiment [16] (setting [18]) and -5.4% in experiment [16] (setting [19]).

As for `C[C@@H](NC(=O)/C(C#N)=C/c1ccc(O)c(O)c1)c1ccccc1`, the outcome in experiment [1] was inactive. The Potency result in [2], in [11], in [3] and in [9] was “inactive” each time. In addition, the Potency was 11.2 µM (active) in experiment [4]; 10 µM (active) in [5]; 12.6 µM (active) in experiment [6]; 11.2 µM (active) in [7]; 11.2 µM (active) in experiment [8].

Turning to `O=C(O)/C=C/C(O)c1ccc(Cl)cc1` (stereo not drawn), in experiment [1], the call was inactive. The Potency entry in [11], in experiment [3], in experiment [4], in [5], in experiment [12] and in experiment [6] was “inactive” throughout. Moreover, the Potency entry in experiment [13], in experiment [7], in experiment [8], in experiment [14] and in experiment [9] was “inactive” in each case.

For `N[C@H](CCCP(=O)(O)O)C(=O)O`, the activity change, negative = inhibition in experiment [16] (at 57.5 µM (top of the series)) is 2.93% (inactive) and -1.99% (inactive). Besides, the max response was -9.86% and -13.3% in experiment [16] (setting [18]); -5.72% and -16.1% in experiment [16] (setting [19]).

In the case of `c1cnc2c(c1)ccc1cccnc12`, the Potency is 12.6 µM (active) in experiment [17]; 1.58 µM (active) in experiment [4]; 2 µM (active) in experiment [5]; 2 µM (active) in experiment [12]; 2.51 µM (active) in experiment [6]; 2 µM (active) in [13]. Moreover, the values for the Potency in [7] and in experiment [8] were 1 µM (active) and 2 µM (active), respectively. The molecule was classed as inactive in [1]. The Potency entry in experiment [2], in experiment [11], in [14], in [9] and in experiment [15] was “inactive” throughout.

As to `CN(C)C(N)=NCCC[C@H](N)C(=O)O`, the molecule was called inactive in experiment [10] and in experiment [1]. In addition, the Potency entry in experiment [11], in [3], in experiment [4], in experiment [5], in experiment [12] and in experiment [6] was “inactive” in each case. Moreover, the Potency entry in experiment [13], in experiment [7], in [8], in experiment [14] and in [9] was “inactive” in each case.

Regarding `COC(=O)c1c(C)[nH]c(C)c1C(=O)c1ccccc1Cc1ccccc1`, the call in experiment [10] and in experiment [1] was inactive. Further, the Potency entry in experiment [11] and in experiment [9] was “inactive” throughout. Besides, the Potency in [4] was 7.94 µM (active); in experiment [5], 7.94 µM (active); in [12], 8.91 µM (active); in experiment [6], 14.1 µM (active); in experiment [7] it was 8.91 µM (active); in experiment [8] it was 12.6 µM (active).
